# The entries come from a sample that favours hits as a whole.
# Pf Dd2 growth: Plasmodium falciparum Dd2 growth inhibition; Potency, µM (series often up to 28.9 µM), for the others: at the top dose activity, negative = inhibition, most hits filed as inhibitors; actives 4.3% (n = 120,000); P. falciparum Dd2 growth, SYBR Green, 72 h; active means well fitted inhibition curve with a large enough effect;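 further: plate controls were DMSO vehicle for no effect and reference drug for full effect; nearly all actives have a fitted effect of over 65% in size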
#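 Readout: SYBR Green fluorescence, 485 nm excitation, 535 nm emission, after ~16 h lysis at 37C. Before that, Dd2-infected red cells (2.5% hematocrit) grew 72 h with compound, 29 uM top final concentration.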
# * marks the source's active call; other numbers are inactive results; i = inactive; [ ] = dose if it differs, or a comment. Potency means the concentration at half of the fitted maximal effect.
SMILES,Pf Dd2 growth
COCCNC(=O)c1ccc2c(c1)N(Cc1cc(C)ccc1C)C(=O)c1ccccc1S2(=O)=O,-25%
CCOC(=O)c1cc(-c2ccc(C)cc2)n(CCC(=O)Nc2ccc(C(C)C)cc2)c1C,8.9µM*
O=C(N[C@@H]1CCOC[C@H]1OCCO)c1ccc(CN2CCCCCC2)cc1,-10%
Cc1ccccc1CC(=O)N1CCC2(CC1)N=C(c1cccc(Br)c1)NO2,-21%
CCOc1ccc(NC(=O)CCn2c(-c3ccc(F)cc3)cc(C(C)=O)c2C)cc1,i
CN(C)c1ccc2ncc(Nc3cccc(C(F)(F)F)c3)n2n1,i
CC(C)(C)CNC1(Cc2cc(-c3ccccn3)on2)COC1,i
CC1CCN(S(=O)(=O)c2ccc3c(c2)oc(=O)n3CC(=O)O)CC1,22%
Cc1ccnn1CCC(=O)N1CC[C@H](N2CCN(C)CC2)[C@H](CCC(=O)O)C1,8%
CCOc1ccc(NC(=O)c2c(NC(=O)c3ccncc3)sc3c2CCC(C(C)(C)C)C3)cc1 (stereo unspecified),i
CCCC(=O)N1CCc2cc(OC)c(OC)cc2C1COc1ccc2c(C)cc(=O)oc2c1 (stereo unspecified),7.1µM*
CCOC(=O)c1cccc(NC(=O)N2CC=C(c3c[nH]c4ccccc34)CC2)c1,6.3µM*
Cc1cc(Cl)ccc1NC(=O)N1CCCC1c1nncn1-c1ccccc1 (stereo unspecified),-6%
CS(=O)(=O)c1ccc(O[C@H]2COCCN(Cc3cccnc3)C2)cc1,3%[44.1 µM]
COc1ccc(CN(C(=O)Nc2ccc(C)c(F)c2)C2CCN(C(C)=O)CC2)cc1,7%
CCOc1ccc(NC(=O)Cn2nc3n(c2=O)CCCCC3)cc1,27%
COc1ccc(Nc2cnc3ccc(-c4ccc(OC)c(OC)c4)nn23)cn1,i
O=C(NCc1ccccc1F)c1ccc2c(c1)CN(Cc1ccncc1)CCO2,i
CC(C)OCCCNC(=O)CCC1CCN(C(=O)c2ccccc2F)CC1,0%
CCC(CC)c1cc([C@H]2CN3CC[C@H]2C[C@@H]3CNC(=O)c2ccc(N(C)C)cc2)nc(-c2ccncc2)n1,-16%
COc1ccc(-c2ccc3nc(-c4cc(F)cc(F)c4F)oc3c2)c(OC)c1OC,-6%
COc1ccc(C(=O)CN2C(=O)N(c3cc(C)ccc3C)S(=O)(=O)c3ccccc32)cc1,i
CC1(c2ccccc2)N(Cc2cccnc2)C(=O)OC12CCN(Cc1ccc3c(c1)CCO3)CC2 (stereo unspecified),-24%
CCC(=O)Nc1ccc2nc(SCc3ccccc3)sc2c1,-28%
CN1C(=O)COC[C@@H]1[C@H](O)c1ccc(NC(=O)c2ccc(C#N)cc2)cc1,i
SMILES,Pf Dd2 growth
Cc1cc(F)ccc1NC(=O)CN1C(=O)NC2(CCC(C(C)(C)C)CC2)C1=O (stereo unspecified),-22%
O=C(C1CC(=O)N(c2n[nH]c3ccccc23)C1)N1CCN(CCc2ccncc2)CC1 (stereo unspecified),-14%
O=C(Nc1ccc([C@H]2OCC(=O)N(CC3CCCCC3)[C@@H]2CO)cc1)c1ccccn1,11µM*
CCn1cc(CN2CCc3nn(CC4CC4)c(=O)n3CC2)cn1,-3%
COc1ccc(CCNC(=O)CCc2c(C)nc3cc(-c4cccc(F)c4)nn3c2C)cc1OC,-7%
O=C(NCCc1noc(C2CC2)n1)c1cccs1,39%
COc1ccccc1C(=O)N1CCC(N2CCCC2=O)CC1,0%[44.1 µM]
CCOC(=O)c1ccccc1Nc1cc(C)nc2nc(-c3ccco3)nn12,10µM*
COc1cc2c(cc1OCc1ccccc1)N(C(=O)C(C)C)CC21CCN(C)CC1,i
O=C(O)CCC(=O)N1Cc2ccccc2CC2(CCCCN2Cc2ccncc2)C1 (stereo unspecified),13%
N#Cc1cccc(CN2CCCCCNC(=O)[C@@H]3CCC[C@@H]32)c1,-9%
COC[C@H]1NC(=O)CC[C@H]1C(=O)N1CCCc2ccccc21,4%
CN1CCCCCC(O)c2cc(C(=O)NCc3nc4ccccc4n3C)ccc21 (stereo unspecified),i
C#CCN(C)C[C@H]1CN2CC[C@H]1C[C@@H]2CNS(=O)(=O)c1ccc(Cl)cc1,i
CC(=O)N1CCC(CC(=O)N2C[C@@H](Oc3cccnc3)C[C@H]2C(=O)N2CCOCC2)CC1,-8%
O=C(CCn1nnc(-c2ccccc2)n1)N1CCCC2(CCNCC2)CC1,-10%
CCC(C)(C)C(=O)N1CCn2c(nnc2[C@@H]2C[C@@H](O)CN2Cc2ccccc2)C1,i
COc1ccccc1-c1nnc([C@H]2CCN(C3CCN(C)CC3)C2)o1,i
CCCN1CCN(C(=O)c2cc(-c3ccc(F)cc3)cn2CC)CC1,-20%
Cn1cc([C@@H](NC(=O)CCc2ccc3c(c2)OCO3)C2CC(O)C2)cn1 (stereo partly specified),-13%
O=C(c1nnn2cc(-c3ccc(F)cc3)[nH]c(=O)c12)N1CCCCC1,-1%
Cc1ccc(NCc2cccn2-c2nnc(N3CCC(C(=O)NCc4ccccc4C)CC3)s2)cc1,i
COc1ccc(OC)c(CCNC(=O)c2cnn(-c3ccccc3Cl)c2C2CCN(C(=O)OC(C)(C)C)CC2)c1,7.9µM*
CSCC(=O)N1C[C@@H]2C[C@H](C1)c1c(-c3ccc(SC)cc3)ccc(=O)n1C2,-7%[44.1 µM]
CCC(CC)c1cc([C@H]2CN3CC[C@H]2C[C@@H]3CNS(=O)(=O)c2cccs2)nc(-c2ccncc2)n1,1.1µM*
SMILES,Pf Dd2 growth
COc1ccc(C(=O)NC[C@H]2C[C@@H]3CCN2C[C@@H]3c2cc(-c3ccccc3Br)nc(C)n2)cc1,7.1µM*
O=C(c1cccc(Br)c1)N1CCN(c2cc(-c3cccs3)[nH]n2)CC1,i
COc1ccccc1OCc1cc(C(=O)NCc2cccc(C)c2)n[nH]1,-9%
Cc1c(NC(=O)CCc2cc3n(n2)CCNC3)cccc1-c1nncn1C,-3%
C[C@@H](NS(=O)(=O)c1ccc(Cl)cc1)c1onc(-c2ccc(F)cc2)c1C(=O)O,1%[44.1 µM]
CCCC(=O)N1Cc2ccccc2CC2(CCCCN2Cc2ccncc2)C1 (stereo unspecified),8.9µM*
O=C(Cc1cccs1)Nc1ccc2c(N3CCCCC3)ncnc2c1,5µM*
COCCN1CCCCCC(O)c2cc(C(=O)NCC(C)C)ccc21 (stereo unspecified),-11%
C=CCN(C)C(=O)C[C@@H]1c2nc(NC(=O)c3cccs3)sc2C[C@@H]2[C@](C)(CO)[C@H](O)CC[C@]21C,11µM*

# High-throughput results as filed in PubChem BioAssay.
